Source: PubChem BioAssay
An excerpt weighted towards active compounds, which were near 3.9% of everything screened.
KKLEB cytotox: reduces viability of KKLEB cystic fibrosis airway cells. hit rate 0.36% among 360,000. KKLEB CF airway cells viability, ATPlite luminescence, overnight; stronger effect = lower value; cells stimulated with P. aeruginosa culture filtrate. activity change (cytotoxicity), % at 5 µM. AID 602141;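 active = corrected activity change at or below -50% at 5 µM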
TROY signal inh: inhibitors of TROY-dependent NF-kB signaling; Q293 LMP1-TROYcd NF-kB luciferase reporter, 4 h; inhibition, % at 10 µM; hit rate 0.98% among 360,000;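 active = compounds whose plate-normalised and pattern-corrected inhibition of the luciferase reporter signal at the single screening dose is 50% or more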
TWEAK Fn14 block: TWEAK-Fn14 signaling inhibition; TWEAK-stimulated Fn14 reporter cells, luciferase luminescence, 8 h; hit rate 2% among 360,000; inhibition, % at 10 µM; in the data active = inhibition above about 50%
CF NFkB inh: blocks PAF-induced NF-kB reporter in cystic fibrosis cells. AID 588850. inhibition, % at 5 µM. hit rate 0.86% among 360,000. KKLEB NF-kB-GFP reporter, GFP fluorescence overnight;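 active = at least 50% inhibition at 5 µM, scaled per plate between neutral and stimulator controls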;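 also: PAF is a Pseudomonas aeruginosa culture filtrate used as stimulus; plate controls were PAF-stimulated DMSO wells for no effect and unstimulated DMSO wells for full effect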
HIF-2a inh: HIF-2a inhibition; 786-0 RCC cells HIF-2a reporter, luciferase luminescence, overnight; inhibition, % at 18.8 µM; hit rate 0.72% among 360,000;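 active = inhibition of the luminescence signal of 40% or more relative to plate controls, in a single-dose primary screen at 18.75 µM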
Peg3 promoter: inhibitors of Peg3 promoter | HeLa PEG-Prom luciferase reporter, luminescence, overnight | inhibition, % at 20 µM | AID 588405 | hit rate 1.7% among 360,000;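 active = inhibition of at least 50% at 20 µM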
Active calls of the source: *; x = no result given.

SMILES	KKLEB cytotox	TROY signal inh	TWEAK Fn14 block	CF NFkB inh	HIF-2a inh	Peg3 promoter
Oc1[nH]c2ccccc2c1N=Nc1ccccc1Cl	-9.0	-26.3	-18.9	-18.3	-147.8	-105.8
CCOc1ncnc2c1sc1nc3c(cc12)COC(C)(C)C3	4.1	-3.6	-4.5	-3.8	-6.6	-13.4
C[C@@H]1CN([C@@H](C)CO)C(=O)c2cc(Br)cnc2O[C@H]1CN(C)C(=O)c1ccc2c(c1)OCO2	-8.4	-11.3	12.6	-0.4	12.6	4.6
CC1=NOC(=O)/C1=C\c1ccc(-c2cccc(Cl)c2)o1	-33.3	56.6*	66.8*	93.0*	83.2*	105.3*
NC(Cc1ccc(F)cc1)c1csc(Nc2nccc(C(F)(F)F)n2)n1 (configuration not stated)	-1.7	26.3	1.0	-16.2	8.3	44.1
Cc1[nH]c2ccccc2c1CCNC(=O)c1ccc2c(c1[N+](=O)[O-])C(=O)c1ccccc1C2=O	-16.4	-2.4	36.6	-11.4	-29.2	101.5*
CCc1nnc(NC(=O)CCC(=O)N2CCN(Cc3ccccc3)CC2)s1	1.6	9.5	-3.4	1.4	14.3	13.1
CN(C)CCCN(C(=O)c1ccc2c(c1)CCCC2)c1nc2cc3c(cc2s1)OCO3	6.7	-18.1	5.5	14.5	2.6	57.4*
O=C(Nc1cccc(Cl)c1)c1nc[nH]c1C(=O)NCCCNC(=O)c1[nH]cnc1C(=O)Nc1cccc(Cl)c1	5.1	15.7	18.6	-13.1	8.0	56.6*
O=C(CN1C(=O)c2ccccc2S1(=O)=O)c1ccc(O)c(O)c1	1.4	28.6	47.9	1.1	20.5	1.4
O=C(O)C1CC(=O)N(c2ccc3c(c2)OCCO3)C1 (configuration not stated)	-4.7	33.2	62.8*	-0.9	21.1	9.0
O=C(NC(c1ccccc1)c1ccc2ccccc2n1)C1CCN(CCOc2ccc(Cl)cc2Cl)CC1 (configuration not stated)	-21.4	34.6	13.9	19.5	19.3	102.0*
CC1=CC(=O)c2ccccc2C1=O	-16.0	14.5	10.5	61.8*	5.7	17.0
O=C(Nc1ccc(NC(=O)c2ccccc2F)cn1)c1ccco1	-3.6	22.6	52.7*	-4.6	-0.6	-38.8
c1ccc2c(c1)Nc1cc3ccccc3cc1S2	9.7	-43.3	-20.5	-0.6	-142.9	-148.6
COc1cc(C=c2c3ccccc3n3c2cc(-c2ccccc2)[n+]3C)cc(OC)c1OC	-26.5	8.4	17.2	22.3	-22.3	38.1
C[C@]12C=CC(=O)C=C1CC[C@H]1[C@@H]3C[C@@H](O)[C@](O)(C(=O)CO)[C@@]3(C)C[C@H](O)[C@@]12F	-15.5	-3.3	-6.8	76.8*	23.2	-9.4
C/C(=N\NC(=O)c1cc2ccccc2cc1O)c1cccs1	-0.9	-7.8	52.8*	-27.1	-26.8	-61.4
CCc1nnc(NC(=O)CSc2nnc(-c3ccc(S(=O)(=O)N(CC)CC)cc3)n2CC)s1	-8.3	-7.5	82.8*	5.3	11.9	6.6
O=C(NCCOc1ccccc1)C(=O)c1c[nH]c2ccccc12	2.0	-28.7	-9.9	0.8	-222.3	-117.4
N#Cc1cc2cc3c(cc2nc1SCC(=O)N1CCCC1)OCCO3	2.7	50.6*	35.9	1.2	-192.7	-276.5
COCCCN(Cc1ccco1)C(=O)Cn1ncc2c([nH]c3ccccc32)c1=O	7.7	21.7	9.3	9.0	3.9	29.0
COC(=O)Cc1c(C)c2ccc(OCC(=O)N3CCOCC3)cc2oc1=O	-0.4	3.3	-2.6	-4.9	16.2	11.9
O=C(CSc1nnc(-c2ccccc2)n1Cc1ccccc1)N1CCOCC1	-10.7	-16.4	-3.0	-8.9	6.7	2.1
O=C(COc1cccc(Cl)c1)Nc1nc(-c2ccc(S(=O)(=O)N3CCOCC3)cc2)cs1	-1.5	38.4	56.5*	-6.3	11.8	23.8
COc1cccc(Nc2cc(N3CCOCC3)c3nonc3c2[N+](=O)[O-])c1	-20.2	-25.1	-18.9	7.6	26.1	-1.4
CN1CCC(OC(=O)c2cc3cc(Br)ccc3oc2=O)CC1	-0.3	12.0	2.5	16.8	21.9	6.8
COc1ccc(N2CC(C(=O)NCc3cccnc3)CC2=O)cc1 (configuration not stated)	11.4	x	75.4*	-11.6	11.4	7.1
